In PubChem BioAssay (EPA / NIEHS):
Results filed as inconclusive are left out. Active and inactive are the calls of the source. The calls were made as follows, unless noted: active = hit-call score of the fitted dose curve at least 0.9, where 1 is the maximum; inactive = score below 0.9.

Legend:
[1] = molecular target: Oxysterols receptor LXR-alpha (Homo sapiens) (UniProt Q13133); assay: ATG_LXRa_TRANS: Attagene TRANS-FACTORIAL HepG2 Assay for human Liver X Receptor alpha (LXRa) (AID 2282980; active = hit-call score of the fitted dose curve at least 0.9, where 1 is the maximum); settings: HepG2 Attagene TRANS reporter, LXRa transactivation
Method in brief: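 HepG2 cells were transiently transfected with multiplexed reporter units driven by chimeric LXRa–GAL4 fusion proteins, then dosed for 24 h. Reporter mRNA was quantified by RT-PCR, fluorescent labelling and capillary electrophoresis; gain of signal fitted against DMSO baseline.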

[2] = ATG_M_06_TRANS: Attagene TRANS-FACTORIAL HepG2 Assay for M06 Transcription Factor (Internal Marker) (AID 2282983; active = hit-call score of the fitted dose curve at least 0.9, where 1 is the maximum); settings: HepG2 Attagene TRANS M06 internal marker reporter
Method in brief: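 HepG2 cells transiently transfected with multiplexed GAL4-UAS reporter transcription units; after 24 h compound exposure, reporter mRNA measured by RT-PCR, FAM-labelled primer extension, HpaI digestion and capillary electrophoresis. Gain-of-signal fitted versus DMSO baseline; background control readout.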

[3] = ATG_M_32_TRANS: Attagene TRANS-FACTORIAL HepG2 Assay for M32 Transcription Factor (Internal Marker) (AID 2282984; active = hit-call score of the fitted dose curve at least 0.9, where 1 is the maximum); settings: HepG2 Attagene TRANS M32 internal marker reporter
Method in brief: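 Capillary electrophoresis of 6-FAM-labelled reporter fragments gives the signal; data fitted for gain over DMSO negative control. Source: HepG2 cells bearing transient multiple reporter transcription units, 24 h exposure.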

[4] = molecular target: Nuclear receptor subfamily 4 group A member 2 (Homo sapiens) (UniProt P43354); assay: ATG_NURR1_TRANS: Attagene TRANS-FACTORIAL HepG2 Assay for human Nuclear Receptor Related Protein 1 (NURR1) (AID 2282985; active = hit-call score of the fitted dose curve at least 0.9, where 1 is the maximum); settings: HepG2 Attagene TRANS reporter, mRNA readout
Method in brief: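 HepG2 / transient MRTU transfection / 24 h compound exposure / RT-PCR + CE fluorescence of reporter mRNA / gain-of-signal vs DMSO.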

[5] = molecular target: Transcriptional activator Myb (Homo sapiens) (UniProt P10242); assay: ATG_Myb_CIS: Attagene CIS-FACTORIAL HepG2 Assay for human Myeloblastosis (Myb) Proto-Oncogene Transcription Factor (AID 2282986); settings: HepG2 Attagene CIS-FACTORIAL Myb reporter transcription; actives raise or lower the signal
Method in brief: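 Reporter mRNA is quantified by RT-PCR and capillary electrophoresis 24 h after dosing HepG2 cells transfected with cis-regulated reporter units, which track endogenous transcription factor activity. Gain and loss of signal are fitted versus DMSO baseline.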

[6] = molecular target: Nuclear respiratory factor 1 (Homo sapiens) (UniProt Q16656); assay: ATG_NRF1_CIS: Attagene CIS-FACTORIAL HepG2 Assay for human Nuclear Respiratory Factor 1 (NRF1) Orphan Gene (AID 2282987); settings: HepG2 NRF1 cis-element reporter, Attagene multiplex; actives raise or lower the signal
Method in brief: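 Endogenous NRF1-driven reporter transcription in transfected HepG2 cells after 24 h treatment. Readout: RT-PCR products, 6-FAM labelled and resolved by capillary electrophoresis; changes fitted both directions relative to DMSO.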

[7] = ATG_NFI_CIS: Attagene CIS-FACTORIAL HepG2 Assay for human Nuclear Factor I (NFI) (AID 2282989); settings: HepG2 cis-regulatory reporter, NFI response element transcription; actives raise or lower the signal
Method in brief: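 Reporter transcription driven by endogenous transcription factors in HepG2 cells; 24 h treatment. Quantitation by labelled RT-PCR fragments on capillary electrophoresis, gain- or loss-of-signal relative to DMSO.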

[8] = molecular target: Myc proto-oncogene protein (Homo sapiens) (UniProt P01106); assay: ATG_Myc_CIS: Attagene CIS-FACTORIAL HepG2 Assay for human Myelocytomatosis (Myc) Proto-Oncogene Transcription Factor (AID 2282990); settings: HepG2, Attagene cis-reporter transcription factor activity; actives raise or lower the signal
Method in brief: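 Transiently transfected HepG2 cells bearing cis-promoter reporter units for endogenous transcription factors; 24 h exposure. Reporter mRNA measured by RT-PCR, 6-FAM primer extension, HpaI cut and capillary electrophoresis; bidirectional fit relative to DMSO.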

[9] = ATG_NF_kB_CIS: Attagene CIS-FACTORIAL HepG2 Assay for human Nuclear Factor Kappa B (NF-kB) (AID 2282991); settings: HepG2 Attagene cis-factorial NF-kB reporter mRNA; actives raise or lower the signal
Method in brief: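 Readout is reporter transcript level, gain or loss versus DMSO, measured 24 h post-dose via RT-PCR, fluorescent labelling and capillary electrophoresis. Human HepG2 liver cells carried transiently transfected CIS reporter constructs reflecting endogenous factors.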

[10] = ATG_NRF2_ARE_CIS: Attagene CIS-FACTORIAL HepG2 Assay for human Nuclear Factor Erythroid 2 Related Factor 2 (NFR2) response to Antioxidant Response Elements (ARE) (AID 2282992); settings: HepG2 Attagene ARE/NRF2 reporter, transcription factor activity; actives raise or lower the signal;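 as to AC50: reporter mRNA level measured by RT-PCR and capillary electrophoresis fluorescence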
Method in brief: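 Cis-factorial assay: transfected HepG2 reporter library, 24 h dosing, mRNA readout via RT-PCR/CE; DMSO-referenced bidirectional analysis.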

[11] = ATG_Oct_MLP_CIS: Attagene CIS-FACTORIAL HepG2 Assay for human Octamer-Binding Transcription Factor (Oct) (AID 2282993); settings: HepG2 Attagene cis-factorial Oct reporter, mRNA; actives raise or lower the signal
Method in brief: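 Transfected HepG2 cells, 24 h treatment. Reporter mRNA quantified by RT-PCR–capillary electrophoresis; bidirectional fitting against DMSO.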

[12] = molecular target: Oxysterols receptor LXR-beta (Homo sapiens) (UniProt P55055); assay: ATG_LXRb_TRANS: Attagene TRANS-FACTORIAL HepG2 Assay for human Liver X Receptor beta (LXRb) (AID 2282981; active = hit-call score of the fitted dose curve at least 0.9, where 1 is the maximum); settings: HepG2 Attagene TRANS GAL4-LXRb reporter, mRNA
Method in brief: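 Gain-of-signal mRNA reporter endpoint, DMSO as negative control. Transiently transfected HepG2 cells carrying the NR-Gal4 chimera and GAL4-UAS reporter units were treated 24 h; transcripts quantified by RT-PCR and capillary electrophoresis fluorescence.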

[13] = molecular target: Cellular tumor antigen p53 (Homo sapiens) (UniProt P04637); assay: ATG_p53_CIS: Attagene CIS-FACTORIAL HepG2 Assay for human p53 Transcription Factor (AID 2282994); settings: HepG2 p53 cis-element reporter, Attagene mRNA; actives raise or lower the signal
Method in brief: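 Using HepG2 hepatoma cells carrying cis-acting multiplexed reporters, mRNA induction is detected after a 24 h exposure. Gain- and loss-of-signal responses are fitted relative to DMSO-treated cells.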

[14] = molecular target: Hepatocyte nuclear factor 4-alpha (Homo sapiens) (UniProt P41235); assay: ATG_HNF4a_TRANS: Attagene TRANS-FACTORIAL HepG2 Assay for human Hepatocyte Nuclear Factor 4 alpha (HNF4a) (AID 2282982; active = hit-call score of the fitted dose curve at least 0.9, where 1 is the maximum); settings: HepG2 HNF4a transactivation reporter, mRNA readout
Method in brief: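 Gain-of-signal mRNA induction, relative to DMSO vehicle, was read after 24 h compound treatment of HepG2 cells bearing transfected GAL4-UAS reporters. Detection used RT-PCR, 6-FAM primer extension and capillary electrophoresis.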

[15] = BSK_3C_TissueFactor: BioMAP Diversity Plus: 3C Assay for Tissue Factor Biomarker Activity (AID 2282997); settings: BioMAP 3C HUVEC, tissue factor biomarker readout; actives raise or lower the signal
Method in brief: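 Primary human umbilical vein endothelial cells in the 3C system were exposed to test chemical for 24 h, then Tissue Factor measured by ELISA. Activity was fitted bidirectionally against DMSO as negative control and baseline.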

[16] = BSK_3C_uPAR: BioMAP Diversity Plus: 3C Assay for Urokinase-type plasminogen activator receptor (uPAR) Biomarker Activity (AID 2282998); settings: BioMAP 3C HUVEC, uPAR biomarker ELISA; actives raise or lower the signal
Method in brief: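 Readout: ELISA for surface uPAR. System: human umbilical vein endothelial primary cells, 24 h after chemical exposure. Analysis: bidirectional fit, DMSO baseline.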

[17] = BSK_3C_VCAM1: BioMAP Diversity Plus: 3C Assay for Vascular cell adhesion molecule 1 (VCAM1) Biomarker Activity (AID 2282999); settings: BioMAP 3C HUVEC, VCAM1 ELISA, cytokine-stimulated; actives raise or lower the signal
Method in brief: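 Human umbilical vein endothelial cells (3C system), biomarker read by ELISA 24 h after dosing; bidirectional fit against DMSO baseline. Cytotoxicity tracked by SRB total-protein staining in parallel cultures at biomarker time.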

Measured: AC50

Chain of Oxysterols receptor LXR-alpha (Homo sapiens) (Q13133 whole entry, looked up, the tested form may be a part): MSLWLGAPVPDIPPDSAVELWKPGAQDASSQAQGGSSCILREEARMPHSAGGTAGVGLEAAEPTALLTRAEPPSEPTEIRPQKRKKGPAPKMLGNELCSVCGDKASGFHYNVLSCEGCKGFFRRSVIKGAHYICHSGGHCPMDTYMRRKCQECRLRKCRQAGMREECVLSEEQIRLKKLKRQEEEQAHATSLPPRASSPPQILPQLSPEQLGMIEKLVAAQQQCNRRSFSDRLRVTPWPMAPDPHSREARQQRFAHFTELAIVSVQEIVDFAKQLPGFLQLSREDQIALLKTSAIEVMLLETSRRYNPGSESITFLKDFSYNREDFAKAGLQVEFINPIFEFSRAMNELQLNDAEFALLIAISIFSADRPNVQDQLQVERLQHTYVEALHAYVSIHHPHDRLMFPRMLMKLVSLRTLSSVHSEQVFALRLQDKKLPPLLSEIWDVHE
Chain of Oxysterols receptor LXR-beta (Homo sapiens) (P55055 whole entry, looked up, the tested form may be a part): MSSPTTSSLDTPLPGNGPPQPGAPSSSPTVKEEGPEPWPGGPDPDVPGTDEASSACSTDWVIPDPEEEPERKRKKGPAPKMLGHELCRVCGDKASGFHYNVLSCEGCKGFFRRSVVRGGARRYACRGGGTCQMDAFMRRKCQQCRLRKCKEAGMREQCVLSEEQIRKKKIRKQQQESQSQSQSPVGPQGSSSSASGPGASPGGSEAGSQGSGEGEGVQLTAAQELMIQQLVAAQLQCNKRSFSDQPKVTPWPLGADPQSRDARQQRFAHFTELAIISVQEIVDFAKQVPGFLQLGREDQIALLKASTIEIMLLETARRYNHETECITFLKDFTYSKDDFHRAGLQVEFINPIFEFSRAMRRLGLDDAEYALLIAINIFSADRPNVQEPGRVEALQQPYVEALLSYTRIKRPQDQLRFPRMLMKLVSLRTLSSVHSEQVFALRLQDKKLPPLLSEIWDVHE
Chain of Cellular tumor antigen p53 (Homo sapiens) (P04637 whole entry, looked up): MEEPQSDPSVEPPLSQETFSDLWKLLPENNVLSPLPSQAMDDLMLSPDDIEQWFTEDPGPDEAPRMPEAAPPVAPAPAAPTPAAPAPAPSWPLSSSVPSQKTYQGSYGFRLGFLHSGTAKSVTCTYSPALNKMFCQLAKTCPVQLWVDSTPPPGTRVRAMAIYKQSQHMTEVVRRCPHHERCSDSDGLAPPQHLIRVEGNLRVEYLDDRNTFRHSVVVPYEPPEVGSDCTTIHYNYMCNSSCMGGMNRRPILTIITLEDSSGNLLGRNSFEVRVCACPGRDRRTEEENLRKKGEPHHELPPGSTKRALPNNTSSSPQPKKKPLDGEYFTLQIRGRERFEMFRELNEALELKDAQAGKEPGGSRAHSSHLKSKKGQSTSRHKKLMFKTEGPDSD
Chain of Hepatocyte nuclear factor 4-alpha (Homo sapiens) (P41235 whole entry, looked up, the tested form may be a part): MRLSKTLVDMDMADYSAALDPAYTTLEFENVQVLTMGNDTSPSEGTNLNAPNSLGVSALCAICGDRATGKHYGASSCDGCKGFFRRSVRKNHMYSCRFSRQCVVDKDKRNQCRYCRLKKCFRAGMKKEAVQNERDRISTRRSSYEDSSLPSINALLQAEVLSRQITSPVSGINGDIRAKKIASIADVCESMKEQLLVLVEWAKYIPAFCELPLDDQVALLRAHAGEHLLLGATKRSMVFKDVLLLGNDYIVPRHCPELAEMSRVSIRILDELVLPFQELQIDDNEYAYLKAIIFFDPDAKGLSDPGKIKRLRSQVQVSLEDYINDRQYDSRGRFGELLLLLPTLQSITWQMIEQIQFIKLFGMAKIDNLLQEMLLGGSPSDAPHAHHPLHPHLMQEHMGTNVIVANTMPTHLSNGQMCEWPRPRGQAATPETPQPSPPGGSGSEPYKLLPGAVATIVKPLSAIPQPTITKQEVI
Chain of Transcriptional activator Myb (Homo sapiens) (P10242 whole entry, looked up): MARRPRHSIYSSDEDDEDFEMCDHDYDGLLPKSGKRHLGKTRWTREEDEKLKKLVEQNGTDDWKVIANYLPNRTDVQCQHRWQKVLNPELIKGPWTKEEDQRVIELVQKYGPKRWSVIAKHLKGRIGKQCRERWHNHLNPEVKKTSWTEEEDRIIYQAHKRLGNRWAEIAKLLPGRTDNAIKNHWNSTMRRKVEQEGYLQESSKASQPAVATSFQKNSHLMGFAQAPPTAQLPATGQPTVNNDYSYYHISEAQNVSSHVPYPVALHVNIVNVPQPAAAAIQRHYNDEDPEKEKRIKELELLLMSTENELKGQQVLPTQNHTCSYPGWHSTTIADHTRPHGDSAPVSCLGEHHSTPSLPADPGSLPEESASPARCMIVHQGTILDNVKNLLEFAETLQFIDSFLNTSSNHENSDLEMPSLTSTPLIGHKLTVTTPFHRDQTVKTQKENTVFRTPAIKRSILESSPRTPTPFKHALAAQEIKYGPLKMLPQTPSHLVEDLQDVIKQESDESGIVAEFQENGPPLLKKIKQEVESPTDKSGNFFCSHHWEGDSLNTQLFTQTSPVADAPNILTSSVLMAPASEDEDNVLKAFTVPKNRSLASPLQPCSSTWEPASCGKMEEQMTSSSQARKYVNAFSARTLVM
Chain of Nuclear respiratory factor 1 (Homo sapiens) (Q16656 whole entry, looked up): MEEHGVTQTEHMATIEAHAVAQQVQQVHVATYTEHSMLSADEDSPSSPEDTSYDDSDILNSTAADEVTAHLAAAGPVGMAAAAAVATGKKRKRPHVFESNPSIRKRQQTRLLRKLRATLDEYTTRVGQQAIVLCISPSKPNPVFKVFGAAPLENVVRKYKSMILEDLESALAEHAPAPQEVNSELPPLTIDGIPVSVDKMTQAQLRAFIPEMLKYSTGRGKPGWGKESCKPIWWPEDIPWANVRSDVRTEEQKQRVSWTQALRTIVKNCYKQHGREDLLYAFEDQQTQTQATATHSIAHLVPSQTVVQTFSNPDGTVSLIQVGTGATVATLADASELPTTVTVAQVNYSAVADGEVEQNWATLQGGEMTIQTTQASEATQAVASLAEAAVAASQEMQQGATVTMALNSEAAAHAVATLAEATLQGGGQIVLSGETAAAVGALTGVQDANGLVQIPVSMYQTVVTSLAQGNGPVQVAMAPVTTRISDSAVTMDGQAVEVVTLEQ
Chain of Nuclear receptor subfamily 4 group A member 2 (Homo sapiens) (P43354 whole entry, looked up): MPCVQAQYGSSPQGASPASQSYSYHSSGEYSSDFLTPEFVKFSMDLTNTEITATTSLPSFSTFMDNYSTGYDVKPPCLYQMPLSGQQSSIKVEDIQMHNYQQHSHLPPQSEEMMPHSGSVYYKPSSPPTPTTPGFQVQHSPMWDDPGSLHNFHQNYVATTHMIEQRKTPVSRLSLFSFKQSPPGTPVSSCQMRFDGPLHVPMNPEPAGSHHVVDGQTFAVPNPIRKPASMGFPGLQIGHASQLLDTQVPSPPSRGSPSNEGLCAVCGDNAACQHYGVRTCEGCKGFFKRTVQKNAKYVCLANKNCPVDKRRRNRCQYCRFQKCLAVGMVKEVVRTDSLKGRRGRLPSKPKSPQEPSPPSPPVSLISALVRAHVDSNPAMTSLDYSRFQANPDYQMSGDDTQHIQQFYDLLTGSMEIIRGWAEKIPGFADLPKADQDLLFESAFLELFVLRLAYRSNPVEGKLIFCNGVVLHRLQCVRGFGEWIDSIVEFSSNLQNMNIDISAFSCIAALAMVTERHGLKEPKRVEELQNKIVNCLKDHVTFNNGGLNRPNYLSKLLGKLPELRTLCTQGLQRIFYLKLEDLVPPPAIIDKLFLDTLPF
Chain of Myc proto-oncogene protein (Homo sapiens) (P01106 whole entry, looked up): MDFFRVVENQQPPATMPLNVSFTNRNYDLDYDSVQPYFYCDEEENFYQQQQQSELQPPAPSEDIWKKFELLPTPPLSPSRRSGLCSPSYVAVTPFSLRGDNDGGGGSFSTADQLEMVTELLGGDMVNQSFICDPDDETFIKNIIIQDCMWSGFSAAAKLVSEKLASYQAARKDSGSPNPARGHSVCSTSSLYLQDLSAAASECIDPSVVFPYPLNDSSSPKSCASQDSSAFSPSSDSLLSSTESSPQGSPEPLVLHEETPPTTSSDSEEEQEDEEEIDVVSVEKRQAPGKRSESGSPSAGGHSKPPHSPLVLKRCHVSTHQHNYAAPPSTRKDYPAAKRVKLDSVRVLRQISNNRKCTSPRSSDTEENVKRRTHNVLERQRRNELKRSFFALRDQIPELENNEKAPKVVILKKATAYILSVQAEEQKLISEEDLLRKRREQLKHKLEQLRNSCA

CNC(=C[N+](=O)[O-])NCCSCc1ccc(CN(C)C)o1
not listed: [12] | [13] | [14] | [15] | [16] | [17]
inactive: all other assays above

CCC(C)COC(=O)CC(C)C (stereo not drawn)
not listed: [2] | [4] | [14] | [15] | [16] | [17]
inactive: all other assays above

CC1=CCC(=C(C)C)CC1
active: [10] 32 µM
not listed: [2] | [3] | [9] | [15] | [16] | [17]
inactive: all other assays above

CCCC(O)C(CC)CO (stereo not drawn)
not listed: [3] | [12] | [15] | [16] | [17]
inactive: all other assays above

OCC=Cc1ccccc1
active: [10] 65.9 µM
inactive: [1] | [14] | [4] | [5] | [6] | [8] | [9] | [11]

C=CC(=O)OCCCCCC
inactive: [1] | [3] | [4] | [5] | [6] | [7] | [10] | [11]

CN(C)C
inactive: [1] | [12] | [5] | [7] | [10] | [11] | [13]

c1ccc2scnc2c1
inactive: [12] | [2] | [5] | [6] | [8] | [9] | [11] | [13]
active: [10] 42.1 µM

CC1(C)CC(=O)CC(C)(C)N1
not listed: [1] | [3] | [14] | [15] | [16] | [17]
inactive: all other assays above

CCCCCCOc1ccc(O)cc1
active: [10] 18.7 µM | [11] 33.4 µM
inactive: [1] | [3] | [5] | [7] | [9] | [13]

CC(C)Cc1ccccc1
not listed: [1] | [4] | [12] | [13] | [15] | [16] | [17]
inactive: all other assays above

CCCCCc1cccc(=O)o1
inactive: [12] | [5] | [6] | [7] | [8] | [9] | [11] | [13]
active: [10] 41.5 µM

COc1cc(OC)c2ccc(=O)oc2c1
not listed: [1] | [12] | [13] | [15] | [16] | [17]
inactive: all other assays above

Nc1ccn([C@H]2CC[C@@H](CO)O2)c(=O)n1
not listed: [1] | [3] | [4] | [12] | [15] | [16] | [17]
inactive: all other assays above

CCOC(=O)CCCCCCCCC(=O)OCC
not listed: [1]
inactive: all other assays above

CC(=O)Oc1c(C)c(C)c2c(c1C)CC[C@@](C)(CCC[C@H](C)CCC[C@H](C)CCCC(C)C)O2
not listed: [1] | [2] | [9] | [15] | [16] | [17]
inactive: all other assays above

CC(O)CNCC(C)O (stereo not drawn)
inactive: [14] | [2] | [3] | [5] | [6] | [8] | [10] | [11] | [13]

CN(C)C(=O)Nc1ccccc1
inactive: [12] | [14] | [4] | [5] | [6] | [9] | [10] | [11]

O=c1cc(-c2ccc(O)cc2)oc2cc(O)cc(O)c12
active: [11] 26.5 µM
inactive: [12] | [14] | [2] | [4] | [5] | [6] | [7] | [8] | [10]

CCOC(=O)COC(=O)c1ccccc1C(=O)OCC
inactive: [14] | [2] | [5] | [6] | [7] | [8] | [10] | [11]

COC(=O)c1cccc(C(=O)OC)c1
inactive: [1] | [3] | [5] | [6] | [8] | [11] | [13]
active: [10] 24.7 µM

CCCCCCCCCOS(=O)(=O)O
inactive: [14] | [2] | [5] | [6] | [7] | [8] | [10] | [11] | [13]

COc1ccc(C(C)=O)cc1
inactive: [12] | [4] | [5] | [6] | [7] | [10] | [11] | [13]

CC(CO)c1ccccc1 (stereo not drawn)
inactive: [12] | [3] | [5] | [6] | [8] | [9] | [10] | [11] | [13]

CCCCCC1C(=O)CCC1CC(=O)OC (stereo not drawn)
inactive: [12] | [2] | [4] | [5] | [6] | [7] | [8] | [10] | [11]

CC(C)COC(=O)c1ccccc1
not listed: [1] | [3] | [4] | [15] | [16] | [17]
inactive: all other assays above
